Only some compounds are listed: those with a hit (about 2.4% of all), similar ones and a draw of the others.
D2 PAM-1: positive allosteric modulators of human D2 dopamine receptor. DiscoveRx D2 beta-arrestin cells, luminescence, 90 min; 100% = 57 uM dopamine signal. AID 624464. 360,000 compounds, 0.23% hits. potentiation, % (concentration not given with the values); in the data active means potentiation above about 50%
Target sequence (P14416 whole entry, looked up): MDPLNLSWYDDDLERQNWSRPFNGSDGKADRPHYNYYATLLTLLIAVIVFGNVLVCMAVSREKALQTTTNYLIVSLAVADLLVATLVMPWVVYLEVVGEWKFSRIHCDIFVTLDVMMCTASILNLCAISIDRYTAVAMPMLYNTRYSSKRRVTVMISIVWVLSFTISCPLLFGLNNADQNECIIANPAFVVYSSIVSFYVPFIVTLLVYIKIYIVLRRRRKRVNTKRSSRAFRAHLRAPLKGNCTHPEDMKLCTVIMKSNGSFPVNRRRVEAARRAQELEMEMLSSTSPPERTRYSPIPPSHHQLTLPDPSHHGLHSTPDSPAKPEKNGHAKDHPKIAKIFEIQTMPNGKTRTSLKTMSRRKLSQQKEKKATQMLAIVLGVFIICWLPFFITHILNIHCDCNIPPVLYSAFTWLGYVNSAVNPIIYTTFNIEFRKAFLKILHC
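D2 cells co-treated with compound plus 50 nM dopamine (EC20) for 90 min at 37 deg C to detect potentiation. Beta-arrestin recruitment was read as enzyme-fragment luminescence after 1 h at ambient temperature. Full response was set by 57 uM dopamine.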
D2 antag: antagonizes the human D2 dopamine receptor | inhibition, % at 10 µM | 340,000 compounds, 2% hits | HEK293 TREx D2 cells, calcium flux, dopamine EC80 | P14416; in the data active means inhibition above about 30%; inactive means below that, where a call was filed; further: 0% is about no effect
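Calcium flux kinetic readout in an inducible HEK293 TREx D2 line plated overnight at 30 C. After 180 s compound exposure, an EC80 dopamine challenge follows with another 180 s kinetic read to detect antagonism.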
D2 PAM-2: D2 dopamine receptor (human) potentiation; 340,000 compounds, 0.34% hits; HEK293 T-REx D2, calcium flux, EC20 dopamine potentiation; potentiation, % at 10 µM;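 active means potentiation over 3 SD above the plate norm, cut at about 30% in these data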; further: 0% is about no effect
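Cells plated with tetracycline inducer and held overnight at 30 C; calcium dye loaded 30–90 min at room temperature; baseline taken, compound added and read 180 s; EC20 dopamine then added and read 180 s.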
D2 ag-1: agonists of human D2 dopamine receptor | activation, % at 2 µM | P14416 | HEK293 T-REx D2 cells, calcium flux agonist mode | 340,000 compounds, 0.53% hits;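 active means activation over 3 SD above normal in the single-dose calcium agonist read, cut at about 30% in these data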; further: 0% is about no effect
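In this primary screen, compounds producing a positive calcium signal within 180 s of addition to tetracycline-induced, force-coupled HEK293 Trex D2 cells are flagged; cells are dye-loaded with a no-wash calcium kit beforehand.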
D2 ag-2: agonists of human D2 dopamine receptor (beta-arrestin); activation, % (test concentration not listed); 360,000 compounds, 0.084% hits; DiscoveRx PathHunter D2 beta-arrestin, luminescence, 90 min; 100% = 57 uM dopamine signal; P14416; in the data active means activation above about 40%
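Agonist mode: compounds alone added to overnight-plated D2 PathHunter cells for 90 min at 37 C, with 57 uM final dopamine (EC100) defining full response. Beta-arrestin recruitment detected by chemiluminescent reagent, read after 1 h at ambient temperature.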
* marks the source's active call; other numbers are inactive results; ? = inconclusive; . = not tested or not shown.

SMILES | D2 PAM-1 | D2 antag | D2 PAM-2 | D2 ag-1 | D2 ag-2
COc1cc2c(cc1OC)C1C/C(=N\O)C(CC(C)C)CN1CC2 (stereo not drawn) | -41 | 60* | -20 | 5 | -1
CCN1CCN(c2nc(Nc3cccc(C)c3)nc(N)c2[N+](=O)[O-])CC1 | -15 | 85* | -18 | 0 | -6
CCN1CCN(c2nc(Nc3ccccc3)nc(N)c2[N+](=O)[O-])CC1 | -35 | 84* | -20 | -2 | -7
COc1ccc(Nc2nccc3c2ncn3C)cc1 | -6 | . | . | . | -4
CCOC(=O)C1(C)CCCN(C(=O)c2cc(C)on2)C1 (stereo not drawn) | -4 | . | . | . | -5
COc1ccccc1N1CCN(/N=C/c2cccc(OC)c2O)CC1 | -6 | 59* | -5 | -3 | -9
CC(=NO)c1ccc2c(c1)C(=NO)c1ccccc1-2 | 83* | . | . | . | 13
CC(=O)Nc1ccc(NC(=O)CSc2ccccn2)cc1 | -10 | 1 | 5 | -1 | -1
O=C1NCCN1Cc1ccc(Cl)cc1 | -8 | -13 | 49* | 0 | 1
CCCN1C(=O)CSC1=Nc1ccccc1 | -9 | 5 | 3 | 1 | 1
COc1ccc(NC(=S)NNS(=O)(=O)c2ccc3ccccc3c2)c(OC)c1 | -5 | 43* | -4 | 2 | -1
O=C(Cn1c(=O)n(CCc2ccccc2)c(=O)c2cccnc21)Nc1ccc(F)cc1 | . | . | -2 | 0 | .
Cc1cc(C)c(Cn2c(=O)n(CCCCCC(=O)NCc3ccc4c(c3)OCO4)c(=O)c3sccc32)c(C)c1 | . | . | -1 | . | .
C[C@H](NC(=O)c1ccccc1)C(=O)N1CCN(c2ccccc2)CC1 | -3 | 30* | -3 | 0 | 1
Clc1ccc(OCCCN2CCc3ccccc3C2)c(Br)c1 | -68 | 64* | -24 | -1 | -3
Cc1cc(C)cc(Nc2nnc(-n3nc(C)cc3C)c3ccccc23)c1 | . | . | -11 | -2 | .
O=C(NC1CCN(Cc2ccccc2)CC1)c1cn(-c2ccccc2)nc1-c1cccnc1 | -28 | 75* | 0 | 0 | -3
CC1CCN(c2nc(-c3ccccc3)cc(C(F)(F)F)n2)CC1 | 10 | 5 | 4 | 0 | -1
CC1=C(c2ccc(Cl)cc2)S(=O)(=O)N=C1N1CCN(c2cccc(C(F)(F)F)c2)CC1 | . | . | -6 | -1 | .
Cc1cc(C)c(NC(=O)CN2C(=O)NC(CCc3ccccc3)C2=O)c(C)c1 (stereo not drawn) | -3 | 32* | -8 | 1 | -3
O=C(Nc1cc(-c2ccccc2)cs1)c1ccco1 | 2 | 31* | 1 | -1 | -1
N#Cc1ccc(NC(=O)Cn2c3[n+](c4ccc(C(F)(F)F)cc42)CCCCC3)cc1 | -18 | -17 | -12 | 0 | -4
CCOc1ccc(S(=O)(=O)N(C(=O)c2ccco2)c2cc3sc(=O)oc3c3ccccc23)cc1 | 150* | -1 | 3 | 0 | ?
O=C(CCS(=O)(=O)c1nc(-c2ccc3c(c2)OCO3)cc(C(F)(F)F)n1)Nc1ccc(Br)cc1 | . | . | -1 | 0 | .
CCn1c(=O)c2sccc2n2c(CCCC(=O)N3CCN(c4cc(Cl)ccc4C)CC3)nnc12 | . | . | 3 | . | .
CC(C)CCNc1nc(N)c([N+](=O)[O-])c(NCC2CCCO2)n1 (stereo not drawn) | -31 | 24 | 2 | 32* | 2
O=C(/C=C/c1cccc(Br)c1)NC1CCN(Cc2ccccc2)CC1 | -24 | 72* | -25 | 1 | -2
COc1ccc(-c2nnc(NC(=O)c3ccc(F)cc3)o2)cc1 | 1 | 34* | -13 | -1 | -6
CCC(=O)N1CCc2cc(S(=O)(=O)NCCC(=O)Nc3ccc(N(CC)CC)cc3C)ccc21 | . | . | 3 | 0 | .
Cc1cc(C)c(NC(=O)CSc2ccc(-c3cccnc3)nn2)c(C)c1 | 0 | 0 | 4 | -1 | -1
